This note sets out measurements from PubChem BioAssay (EPA / NIEHS).

The source made the active and inactive calls. The calls were made as follows: active = hit-call score of the fitted dose curve at least 0.9, where 1 is the maximum; inactive = score below 0.9.

The assay can be described thus: CCTE_Shafer_MEA_acute_network_burst_percentage: CCTE's Neural Acute Assay for Percentage of Network Bursts, Shafer Lab (AID 2284022).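 Also: curves fitted for loss so actives lower network burst percentage.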 Here is the method:
CCTE_Shafer_MEA_acute assay is conducted using Axion Biosystems 48 well microelectrode array (MEA) plates and Maestro recording system. Each well of the MEA plate contains a grid of 16 microelectrodes embedded in the culture surface. Electrically active cells, such as neurons, can be cultured over the electrodes, and electrical activity in these cells can be recorded extracellularly. The spontaneous firing of neurons is captured from each electrode on a microsecond timescale providing both temporally and spatially precise data. […] The CCTE_Shafer_MEA_acute assay uses primary cultures of rat cortical neurons. As these cultures mature over time, neural networks develop functional activity and form cohesive networks in which electrical activity can be highly coordinated. Baseline 40-minute recordings are made on days post-plating 13 or 15, followed by a secondary 40-minute recording after chemical exposure.CCTE_Shafer_MEA_acute_network_burst_percentage is a component of the CCTE_Shafer_MEA_acute assay. It measures the percent of spikes (action potential firings) in network bursts (temporally-clustered groups of spikes across multiple electrodes) as the number of spikes occuring in network bursts divided by the total number of spikes during a recording in a microelectrode array (MEA) using Axion Biosystems Maestro 768 channel amplifier with the AxIS adaptive spike detector. The recordings before and after chemical treatment are used to calculate a percent change in the network burst percentage in each well.Data from the assay component CCTE_Shafer_MEA_acute_network_burst_percentage was analyzed into 1 assay endpoint. This assay endpoint, CCTE_Shafer_MEA_acute_network_burst_percentage, was analyzed in the negative analysis fitting direction relative to DMSO as the negative control and baseline of activity. Using a type of functional reporter, gain or loss-of-signal activity can be used to understand electrical activity.
Spontaneous activity in the cortical cultures was recorded using an Axion Biosystems Maestro 768 channel amplifier and Axion Integrated Studios (AxIS) v1.8 (or later) software. The amplifier recorded from all channels simultaneously (gain = 1200 x; sampling rate = 12.5 kHz/channel): raw signals were filtered with a Butterworth band-pass filter (300-5000 Hz), which filters out slower local field potentials leaving only fast potentials, i.e., "spikes", arising from extracellular currents associated with action potentials (Pine 2006; Wheeler and Nam 2011). On-line spike detection of filtered signals was conducted with the AxIS adaptive spike detector, using a threshold of 8x the root mean squared (rms) noise on each channel. Any electrodes with rms noise levels greater than 5 uV were grounded (e.g., no data were recorded). Once grounded, an electrode was grounded for the duration of the experiment. All recordings were conducted at 37 C. Wells were deemed usable if on the day of the exposure >/= 10 electrodes were active (defined as >/= 5 spikes/min). On DIV 13 or 15, a minimum of three wells from one cortical culture preparation were treated with each compound (0.03-40 uM). Prior to recording baseline activity, each mwMEA plate was placed in the Maestro at 37 C and allowed to sit for 20 min while firing rates stabilized. Baseline activity (40 min) was recorded before the addition of each compound. An additional 40 min of spontaneous activity was recorded in the presence of each compound. Changes in network parameters relative to baseline were assessed following compound treatment.
A word on the AC50: it is the concentration at which the activity in the assay is half-maximal. In the case of `Cc1[nH]cnc1C[C@H]1CCc2c(C)c3ccccc3n2C1=O`, the AC50 is 24.2 µM (active).

In the case of `CC[C@H]1CC[C@H](NCc2cc3c(cc2OC)[C@H]2C[C@H]2C(=O)N3C)[C@H](c2ccccc2)N1`, the compound was called inactive.

On to `CC[C@H]1OC(=O)[C@H](C)[C@@H](O[C@H]2C[C@@](C)(OC)[C@@H](O)[C@H](C)O2)[C@H](C)[C@@H](O[C@@H]2O[C@H](C)C[C@H](N(C)C)[C@H]2O)[C@](C)(O)C[C@@H](C)C(=O)[C@H](C)[C@@H](O)[C@]1(C)O`, for which the outcome was inactive.

On to `CCCCCCc1ccc(O)cc1O`, for which the outcome was inactive.

In the case of `CCC(C)(C)C(=O)O[C@H]1C[C@@H](C)C=C2C=C[C@H](C)[C@H](CC[C@@H]3C[C@@H](O)CC(=O)O3)[C@H]21`, the compound was classed as inactive.

In the case of `CCCCC(CC)COC(=O)CCCCCCCCC(=O)OCC(CC)CCCC` (stereo not drawn), the call was inactive.

For `COc1cccc(-c2ccc(/C=C\CN3CCCCCC3)cc2Cl)c1`, the result was inactive.

Consider `Cn1c(=O)c2c(ncn2C)n(C)c1=O`, for which the compound was called inactive.

On to `O=C(O)CCN(C1(C(=O)NO)CCCC1)S(=O)(=O)c1ccc(Oc2ccc(F)cc2)cc1`, for which the compound was called inactive.

Consider `O=P(OC(CCl)CCl)(OC(CCl)CCl)OC(CCl)CCl`, for which the result was inactive.

As to `O=C(O)c1cc(N=Nc2ccc(S(=O)(=O)Nc3ccccn3)cc2)ccc1O`, the outcome was inactive.

For `COc1ccc2sc(C(=O)Nc3nnn[nH]3)c(OC(C)C)c2c1`, the compound was classed as inactive.

Take `Cn1cnc([N+](=O)[O-])c1Sc1ncnc2nc[nH]c12`: the call was inactive.

Take `CCCCCCCCCCCCc1ccccc1`: the result was inactive.

On to `CC(C)=CCCC(C)=CC=O`, for which the result was inactive.

In the case of `CCOC(=O)c1ccc(C2CCC(NC[C@H](O)COc3ccc(O)c(NS(C)(=O)=O)c3)CC2)cc1` (stereo partly drawn), the outcome was inactive.

As for `On1ccccc1=S`, the call was inactive.

As for `CCCN(C1CCN(C(=O)C2CCNCC2)CC1)[C@@H]1CCc2ccc(OC)cc2C1`, the AC50 was 7.55 µM (active).
